From the supplement of paper PMC3545927
This is one part of the list. The true hit rate is not given.

Target: furin, P09958
Experiment: furin cleavage Z-score vs untreated control; higher = more cleavage, active = 3.5 or more, inactive = 1 or less, 8 variable residues between constant flanks
Summary of the method: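 Cleavage by purified furin was measured on 8-mer peptides fused to a cDNA oligonucleotide and held on magnetic beads by their N-terminus. Reactions (0.01 ml, 1:10 enzyme:substrate) ran 7.5, 15 or 30 min in 50 mM HEPES pH 7.5 with CaCl2 and NaCl. Released DNA was adapter-tagged by PCR and sequenced, with read counts giving abundance. Log counts versus furin-free reactions were lowess-adjusted and scaled by median absolute deviation to give the cleavage Z-score.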

Chain of furin, P09958 (P09958 whole entry): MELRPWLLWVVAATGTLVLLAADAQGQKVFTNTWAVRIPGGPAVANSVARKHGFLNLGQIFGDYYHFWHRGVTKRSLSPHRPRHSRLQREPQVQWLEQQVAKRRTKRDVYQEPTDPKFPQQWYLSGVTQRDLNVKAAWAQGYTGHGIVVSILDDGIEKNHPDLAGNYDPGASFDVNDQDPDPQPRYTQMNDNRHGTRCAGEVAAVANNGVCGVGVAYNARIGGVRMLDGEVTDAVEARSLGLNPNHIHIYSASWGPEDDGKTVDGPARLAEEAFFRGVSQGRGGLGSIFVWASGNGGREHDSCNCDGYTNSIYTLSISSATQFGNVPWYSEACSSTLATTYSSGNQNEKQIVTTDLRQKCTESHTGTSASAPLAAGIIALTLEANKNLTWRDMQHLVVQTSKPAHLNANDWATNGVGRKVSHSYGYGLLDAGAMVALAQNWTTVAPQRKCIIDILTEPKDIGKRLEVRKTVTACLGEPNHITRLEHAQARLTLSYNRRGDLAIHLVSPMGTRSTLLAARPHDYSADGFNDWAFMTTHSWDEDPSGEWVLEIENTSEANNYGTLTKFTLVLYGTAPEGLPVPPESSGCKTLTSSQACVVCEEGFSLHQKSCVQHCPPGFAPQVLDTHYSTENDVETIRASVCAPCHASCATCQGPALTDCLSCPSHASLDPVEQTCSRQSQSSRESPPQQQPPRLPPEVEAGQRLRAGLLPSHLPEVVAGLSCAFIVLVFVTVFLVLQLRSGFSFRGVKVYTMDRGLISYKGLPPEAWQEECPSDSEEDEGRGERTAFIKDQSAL

Sequence	furin cleavage Z-score (7.5 min)	furin cleavage Z-score (15 min)	furin cleavage Z-score (30 min)
CAVIAPAVQTAGNASASA [HC1033]	0.392 (inactive)	0.329 (inactive)	0.692 (inactive)
CAFFTELDGVAGNASASA [HC1221]	-0.975 (inactive)	-0.00103 (inactive)	-0.854 (inactive)
CAEVPCHRPFAGNASASA [HC2407]	-0.191 (inactive)	0.106 (inactive)	0.623 (inactive)
CAECVVCCSMAGNASASA [HC2140]	0.85 (inactive)	1.09	-0.883 (inactive)
CAEVPCHRPYAGNASASA [HC2409]	0.869 (inactive)	-0.249 (inactive)	1.01
CAEVVTSCWVAGNASASA [HC2220]	-1.37 (inactive)	0.202 (inactive)	-0.78 (inactive)
CAVVCCSRSYAGNASASA [HC2053]	-1.24 (inactive)	-0.358 (inactive)	0.798 (inactive)
CACVCCSMSYAGNASASA [HC2000]	-0.467 (inactive)	-0.374 (inactive)	0.0175 (inactive)
CAMKKRTKRLAGNASASA [FS-365]	9.31 (active)	8.89 (active)	7.26 (active)
CASNQRPKRLAGNASASA [FS-298]	5.25 (active)	8.19 (active)	7.26 (active)
CASPSRTKRLAGNASASA [FS-870]	7.89 (active)	8.76 (active)	6.67 (active)
CAMWKCLIRLAGNASASA [HC964]	0.587 (inactive)	2.14	2
CAGKKRTVEMAGNASASA [FS-2861]	-0.948 (inactive)	0.0508 (inactive)	-1.47 (inactive)
CAANRRDVRLAGNASASA [FS-322]	0.0384 (inactive)	-1.82 (inactive)	1.41
CAEVVCHRPSAGNASASA [HC2350]	-0.3 (inactive)	0.778 (inactive)	0.34 (inactive)
CADWMEECSQAGNASASA [HC1808]	0.73 (inactive)	-0.408 (inactive)	-0.438 (inactive)
CAVVCCSMSMAGNASASA [HC2086]	0.14 (inactive)	-1.35 (inactive)	0.14 (inactive)
CAPSQRSKRPAGNASASA [FS-477]	-0.582 (inactive)	0.273 (inactive)	-0.55 (inactive)
CAVPQSFQVAAGNASASA [HC770]	-0.249 (inactive)	-1.95 (inactive)	-0.519 (inactive)
CAHPQRSKKAAGNASASA [FS-248]	-0.0765 (inactive)	0.432 (inactive)	1.4
CAVTQRSKRAAGNASASA [FS-388]	10.4 (active)	9.15 (active)	7.46 (active)
CATQQRSKRAAGNASASA [FS-1496]	7.63 (active)	7.61 (active)	6.89 (active)
CAGWLRSKKAAGNASASA [FS-1530]	-0.625 (inactive)	-0.994 (inactive)	-0.39 (inactive)

Sequence	furin cleavage Z-score (7.5 min)	furin cleavage Z-score (15 min)	furin cleavage Z-score (30 min)
CAGRKPARLIAGNASASA [HC1447]	-1.48 (inactive)	-1.33 (inactive)	-0.697 (inactive)
CARHVRSYNHAGNASASA [FS-2026]	0.349 (inactive)	0.971 (inactive)	3.01
CAPAGRISRSAGNASASA [FS-835]	6.15 (active)	10.5 (active)	8.23 (active)
CARHVRISRSAGNASASA [FS-708]	10.5 (active)	10.5 (active)	7.87 (active)
CAIPLVGAPLAGNASASA [HC229]	-1.25 (inactive)	-1.1 (inactive)	-0.498 (inactive)
CAYGVGSSIAAGNASASA [HC512]	-0.889 (inactive)	-1.2 (inactive)	0.412 (inactive)
CALRPRQRRAAGNASASA [FS-360]	7.42 (active)	7.73 (active)	6.07 (active)
CALDPQARVAAGNASASA [HC1493]	-1.42 (inactive)	-2.18 (inactive)	-0.348 (inactive)
CAKCPCQVPSAGNASASA [HC1216]	0.69 (inactive)	0.244 (inactive)	-0.458 (inactive)
CALRLRGPRAAGNASASA [FS-943]	4.69 (active)	3.33	3.8 (active)
CALTPLRDWAAGNASASA [HC637]	-0.181 (inactive)	1.58	-0.616 (inactive)
CAKCPRQRRAAGNASASA [FS-445]	7.55 (active)	6.15 (active)	7.23 (active)
CAQRQKKVTFAGNASASA [HC1394]	1.32	-2.05 (inactive)	-3.25 (inactive)
CAQRQRAKRNAGNASASA [FS-1252]	13.8 (active)	13.3 (active)	10.1 (active)
CAKIPRFRRIAGNASASA [FS-449]	0.2 (inactive)	0.191 (inactive)	2.93
CAARAACRAAAGNASASA [HC1520]	-1.54 (inactive)	-0.427 (inactive)	-0.259 (inactive)
CALRPRFRREAGNASASA [FS-614]	10 (active)	8.78 (active)	6.07 (active)
CAPRARCRRAAGNASASA [FS-138]	8.91 (active)	10.2 (active)	7.25 (active)
CALRWRQRRAAGNASASA [FS-272]	3.83 (active)	4.93 (active)	3.79 (active)
CARRPEGRTWAGNASASA [HC195]	-0.89 (inactive)	0.845 (inactive)	-0.916 (inactive)
CAISGIQYLAAGNASASA [HC1045]	-1.05 (inactive)	0.557 (inactive)	-1.83 (inactive)
CAISPRQRRAAGNASASA [FS-543]	7.77 (active)	6.99 (active)	6.1 (active)
